# Measured values taken from PubChem BioAssay (EPA / NIEHS).
# Calls of active or inactive are those of the source. Rule for the calls: active = hit-call score of the fitted dose curve at least 0.9, where 1 is the maximum; inactive = score below 0.9.
# Experiment: ATG_GATA_CIS: Attagene CIS-FACTORIAL HepG2 Assay for human GATA Binding Protein (AID 2282944)
# Conditions: HepG2 GATA cis-element reporter, Attagene multiplex mRNA; actives raise or lower the signal
# Procedure: ATG_CIS is a cell-based, multiplexed-readout assay that uses HepG2, a human liver cell line, with measurements taken at 24 hours after chemical dosing in a 24-well plate.ATG_GATA_CIS is one of 52 assay component(s) measured or calculated from the ATG_CIS assay. It is designed to make measurements of mRNA induction, a form of inducible reporter, as detected with fluorescence intensity signals by Reverse transcription polymerase chain reaction (RT-PCR) and Capillary electrophoresis technology.Data from the assay component ATG_GATA_CIS was analyzed into 1 assay endpoint. This assay endpoint, ATG_GATA_CIS, was analyzed with bidirectional fitting relative to DMSO as the negative control and baseline of activity. Using a type of inducible reporter, measures of mRNA for gain or loss-of-signal activity can be used to understand the reporter gene at the transcription factor-level as they relate to the gene GATA1. Furthermore, this assay endpoint can be referred to as a primary readout, because this assay has produced multiple assay endpoints where this one serves a reporter gene function. To generalize the intended target to other relatable targets, this assay endpoint is annotated to the dna binding intended target family, where the subfamily is GATA proteins.
# Human liver HepG2 cells are transiently transfected with multiple reporter transcription units (MRTUs) in 6-well plates using FuGene 6 reagent (Roche; 3 ml FuGene/1 mg DNA). The MRTU constructs are regulated by a cis-regulating element (promoter). […] A major difference between the CIS and TRANS system is that in CIS activities of endogenous TFs are measured, whereas the TRANS assay evaluates changes in activities of exogenous, chimeric NR-Gal4 proteins. […] At the end of 24 hour incubation, total RNA was isolated using TriZol reagent (Invitrogen). The isolated RNA is then reverse-transcribed using oligo(dT) primer and Mo-MLV reverse transcriptase (Invitrogen) with DNAse I (Ambion) treatment for 30 min. The one-tenth of the produced cDNA was amplified by PCR using Taq DNA polymerase (Invitrogen) and two reporter sequence-specific primers. The PCR products were fluorescently labeled by primer extension with 6-arboxyfluorescein (6-FAM) 5'-labeled reporter sequence-specific primer (2 min at 95 C, 20 s at 68 C and 10 min at 72 C) and these products were digested with 5U of HpaI (New England Biolabs) for 2h at 37 C. The fragments were purified using Qiaquick PCR columns (Qiagen), analyzed on an ABI 3130xL genetic analyzer (Applied Biosystems) with peak positions identified by using a set of X-rhodamine (ROX)-labeled MapMarker1000 molecular weight standards (BioVentures). The raw capillary electrophoresis data was processed using Attagraph software (Attagene).
SMILES,outcome,AC50
CCOC(=S)SSC(=S)OCC,inactive,–
O=C(O)c1ccc([N+](=O)[O-])cc1,inactive,–
CC1(C)[C@@H]2CC[C@@]1(C)[C@H](O)C2,inactive,–
CN1Cc2c(N)cccc2C(c2ccccc2)C1 (stereo not given),inactive,–
CC[Si](OC(C)=O)(OC(C)=O)OC(C)=O,inactive,–
CC(C)=CCCC(C)CC=O (stereo not given),inactive,–
O=S(=O)(O)c1ccc(O)c2ncccc12,inactive,–
CC(C)(C)C(=O)c1ccccc1,inactive,–
Nc1ccc(S(=O)(=O)O)c(N)c1,inactive,–
Cc1ccc(O)c(C(C)(C)C)c1,inactive,–
Clc1ccc2c(c1)C(N1CCNCC1)=Nc1ccccc1O2,inactive,–
CC1CCC(C(C)(C)O)CC1 (stereo not given),inactive,–
CCCC1CCC(=O)O1 (stereo not given),inactive,–
NCCCCCCN,inactive,–
Cc1cc(C2(c3cc(C)c(O)cc3C)OS(=O)(=O)c3ccccc32)c(C)cc1O,inactive,–
COc1nc(C)nc(N)n1,inactive,–
CN(C)CCOCCN(C)C,inactive,–
CCCC(=O)OCCC(C)CCC=C(C)C (stereo not given),inactive,–
CC[C@]12CCCN3CCc4c(n(c5ccccc45)[C@@](O)(C(=O)OC)C1)[C@@H]32,inactive,–
CCCC(=O)c1cc(O)c(O)cc1O,inactive,–

SMILES,outcome,AC50
Cc1cccc(C)c1C,inactive,–
CCCCCCCCCCCCN,inactive,–
CCCCC/C=C/C=C/C=O,inactive,–
C=C(C)C(=O)OCCOC(=O)CC(C)=O,inactive,–
CC(C)(C)c1cc(CCC(=O)NN)cc(C(C)(C)C)c1O,inactive,–
CCCCCCCCCCCCCCCCCC(=O)OCC(CC)CCCC (stereo not given),inactive,–
COC(C)CCO (stereo not given),inactive,–
O=C(O)c1ccc(C(=O)O)cc1,inactive,–
CC(CC(C)(C)C)CC(C)(C)CC(C)(C)C (stereo not given),inactive,–
O=Nc1ccc(Nc2ccccc2)cc1,inactive,–
Cc1ccc2ccccc2n1,inactive,–
CCCc1ccccc1O,inactive,–
CC1=CCC(O)(C(C)C)CC1 (stereo not given),inactive,–
CCCCCCCCCCCCCCCC(=O)O,inactive,–
O=c1cc(-c2ccccc2)oc2cc(O)cc(O)c12,inactive,–
CN(C)C(=N)N=C(N)N,inactive,–
CCCCOCCOCCSC#N,inactive,–
O=C[C@H](O)[C@H](O)[C@H](O)CO,inactive,–
[Ca+2],inactive,–
O=C1c2ccccc2C(=O)N1SC1CCCCC1,–,144 µM (active)
